In PubChem BioAssay AID686978 (National Center for Advancing Translational Sciences (NCATS), 2013):
Screen size: about 420,000 compounds; about 64,000 (15%) were called active. Not shown: some 27% with an inconclusive outcome. The call rests on the fitted dose curve; in most records, active means well fitted inhibition curve with a large enough effect; inconclusive means small, poorly fitted or top-dose-only effect; inactive means flat fitted curve, though single readings scatter. Not all results are given here. Where a call stands in place of a potency, no number is given.

experiment: qHTS for Inhibitors of human tyrosyl-DNA phosphodiesterase 1 (TDP1): qHTS in cells in absence of CPT; settings: DT40 Tdp1-/- hTDP1 cells, no CPT, ATP luminescence, 48 h; activity change, negative = growth inhibition: at 46.2 µM (top of the series); further: nearly all actives have a fitted effect of over 55% in size
Method in brief: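 No-CPT arm: Tdp1-/-;hTDP1 DT40 cells (400/well) plus compounds, incubated ≥48 hr at 37 °C. Readout CellTiter-Glo luminescence.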
Potency means the concentration at half of the fitted maximal effect.

Compound	Potency
CN(C)S(=O)(=O)c1cccc(NC(=O)COC(=O)/C=C/c2cccs2)c1	inactive
CCOC(=O)CSc1nc2sc3c(c2c(=O)[nH]1)CC(C)(C)OC3	inactive
O=C(COC(=O)c1ccc(F)c(S(=O)(=O)N2CCOCC2)c1)NCc1ccc2c(c1)OCO2	inactive
COC(=O)C[C@@H]1C=C[C@@H](NC(=O)c2ccc3c(c2)OCO3)[C@@H](CO)O1	inactive
O=C(/C=C/c1cccc(F)c1)NC1CC1	inactive
Cc1ccc(C)c(NC(=O)C2CCCN(S(=O)(=O)c3cn(C)cn3)C2)c1 (stereo unspecified)	inactive
COc1ccc(NC(=O)CNc2cc(S(=O)(=O)N3CCOCC3)ccc2N2CCOCC2)c(OC)c1	inactive
O=C(c1cccnc1)N1CCN(S(=O)(=O)c2cccs2)CC1	inactive
COC(=O)c1cccc(Cn2nnc3sc4c(c3c2=O)CCC(C(C)(C)C)C4)c1 (stereo unspecified)	18.4 µM (active)
CCCCC(=O)NCc1ccc(F)cc1	inactive
COc1ccc(-c2csc(Nc3ccc(O)cc3)n2)cc1	6.51 µM (active)
COc1cccc(N2C(=O)C3CCCN3C2c2ccc(F)cc2)c1 (stereo unspecified)	inactive
CC1CCCC(N2CCN(C(=O)c3ccc(F)cc3)CC2)C1 (stereo unspecified)	inactive
Cc1ccc2c(C)c(C(=O)N(C)Cc3ccncn3)oc2c1C	inactive
FCOC(C(F)(F)F)C(F)(F)F	inactive
CNC(=O)C(=O)N/N=C/c1ccccn1	inactive
CCCCCOc1ccc(CSC2=NCCN2)cc1[N+](=O)[O-]	23.1 µM (active)
CSCCC(NC(=O)c1ccc(Cl)cc1Cl)C(=O)NNC(=O)c1csc(N2CCOCC2)n1 (stereo unspecified)	inactive
O=C(O)c1cccnc1Sc1ncnc2sc3c(c12)CCC3	inactive
O=C(NN1C(=O)C2CCCCC2C1=O)c1ccco1 (stereo unspecified)	inactive
COC(=O)c1ccc(COC(=O)CNC(=O)c2cccc(OC)c2)o1	inactive
Cc1ccc(-n2c(SCC(=O)Nc3ccc4c(c3)OCO4)nnc2-c2ccccn2)cc1	inactive
CCOC(=O)c1ccc(S(=O)(=O)N(CCO)Cc2cc3cc(OC)c(OC)cc3[nH]c2=O)cc1	inactive
CC(Sc1nc2ccccc2c(=O)n1Cc1ccco1)C(=O)c1ccccc1 (stereo unspecified)	inactive

Compound	Potency
CCOC(=O)c1sc2nc(C)nc(Nc3ccc(OC)c(OC)c3)c2c1C	inactive
CCOC(=O)N1CCN(CCC(=O)Nc2cc(OC)ccc2OC)CC1	inactive
C/C(=N\NC(=O)c1cccc([N+](=O)[O-])c1)c1cccnc1	inactive
Cc1cc2ncn(CCCCOc3ccccc3)c2cc1C	14.6 µM (active)
Fc1ccc(Br)cc1/C=N/n1cnnc1	inactive
COc1ccc(Cl)cc1NC(=O)CSc1nc(=O)[nH]c2c1CCCC2	inactive
CCOc1ccc(-c2n[nH]c3c2C(c2ccccc2OC)N(c2ccc(Br)cc2)C3=O)cc1 (stereo unspecified)	14.6 µM (active)
COC(=O)c1c(NC(=O)C2CC(C)=C(C)CC2C(=O)O)sc2c1CCCCC2 (stereo unspecified)	inactive
NC(=O)C1CCN(C(=O)c2ccc(F)c(S(=O)(=O)N3CCOCC3)c2)CC1	inactive
CC1(C)CC(=O)C=C(NCc2ccncc2)C1	inactive
CC1(C)CC(=O)C=C(NC2CC(C)(C)NC(C)(C)C2)C1	inactive
CCOc1ccc(N2C(=O)CSC2=NC#N)cc1	inactive
COc1ccc(CNC(=O)CN2C(=O)c3ccccc3S2(=O)=O)cc1	inactive
CCCOC1CCCN(Cc2cn(C)nc2-c2ccccc2F)C1 (stereo unspecified)	inactive
Cc1cccn2c(CN(C)C3CCCc4ccccc43)c(C(=O)N3CCOCC3)nc12 (stereo unspecified)	18.4 µM (active)
COc1ccc(-n2cc(CNC3CCOCC3)c(-c3cccc(F)c3)n2)cc1	20.6 µM (active)
COc1ccc(NC(=O)c2ccc(OC)cc2)cc1	inactive
O=S(=O)(c1ccccc1)c1nc(-c2ccccc2)oc1NCCCN1CCOCC1	inactive
COc1ccc(/C=C/C(=O)Nc2ccc(C34CC5CC(CC(O)(C5)C3)C4)cc2)cc1OC	1.3 µM (active)
N#Cc1ccc(CSc2nnc3ccccn23)cc1	inactive
C=CCn1c(SCC(=O)/C(C#N)=C(\C)N)nc2sc(C)c(C)c2c1=O	inactive
O=C1NC(=O)C(c2ccc(Cl)cc2)N1 (stereo unspecified)	inactive
O=C(O)c1cc2c(cc1NC(=O)c1c(F)cccc1Cl)OCCCO2	inactive
CCc1ccc(CN(C)C(=O)CCc2nnc(-c3ccc(-c4ccccc4)cc3)o2)nc1	11.6 µM (active)

Compound	Potency
COCc1cc(C)nc2sc3c(=O)n(-c4cccc5ccccc45)nnc3c12	inactive
Cc1ccc(OCC(=O)OCc2cc(=O)n3nc(C4CC4)sc3n2)cc1	inactive
COc1ccc(S(=O)(=O)Nc2cc(C)on2)cc1NC(C)=O	inactive
c1cnc(N2CCN(c3ccc4ccccc4n3)CC2)nc1	18.4 µM (active)
Cc1cc(O)c(C2(O)C(=O)Nc3ccccc32)cc1C (stereo unspecified)	inactive
O=C(O)CC/C(=C\c1cc2c(cc1Br)OCO2)c1nc2ccccc2s1	inactive
CNC(=O)c1sc(Nc2ccc(OCc3ccccc3)cc2)nc1C	13 µM (active)
CCOC(=O)c1cn(CC(=O)Nc2ccc(C(C)C)cc2)nn1	inactive
CCc1cc2c(NC(Cc3ccccc3)C(=O)O)ncnc2s1 (stereo unspecified)	inactive
Cc1ccc(-c2nc(=N)sn2Cc2ccccc2)cc1	4.47 µM (active)
COc1cc(NC(=O)CCS(=O)(=O)c2ccc3c(c2)oc(=O)n3C)cc(OC)c1	inactive
COc1cc(SC#N)ccc1N=Cc1c(C)[nH]n(-c2ccc(C)cc2)c1=O	3.66 µM (active)
CN1CCN(Cc2c(C(=O)N3CCc4ccccc4C3)nc3ccc(Cl)cn23)CC1	inactive
CCCCn1c(SCC(=O)NCC2CCCO2)nc2ccc(N3CCOCC3)cc2c1=O (stereo unspecified)	inactive
CC1=CC=CN2C1=NC(=O)CC2(C)C(=O)N(CC(=O)NC1CCCC1)c1ccccc1C (stereo unspecified)	inactive
C=C(C)C1CC=C(C)/C(=N/NC(=O)CCCNc2cccc(C)c2)C1 (stereo unspecified)	inactive
CC1CCCCN1S(=O)(=O)c1ccc(S(=O)(=O)N(CC(=O)Nc2ccccc2)Cc2cccs2)cc1 (stereo unspecified)	25.9 µM (active)
CCOC(=O)Cn1c(O)c(N=NC(=O)CNC(=O)Cc2ccccc2)c2ccccc21	inactive
CC1(C)O[C@@H]2[C@H](O1)[C@@H](COS(=O)(=O)O)O[C@H]2n1ccc(=O)[nH]c1=O	inactive
Cc1[nH]c2ccccc2c1C(=O)CN1CC(C)CC(C)C1 (stereo unspecified)	8.2 µM (active)
C[n+]1ccccc1C1CCCC/C1=N\Nc1ccc([N+](=O)[O-])cc1[N+](=O)[O-] (stereo unspecified)	inactive
COc1ccc(CN2CCC(c3nc4ccc(Cl)cc4[nH]3)CC2)cc1	20.6 µM (active)
COCCn1c(N)c(N(Cc2ccccc2)C(=O)C2CCCCC2)c(=O)[nH]c1=O	inactive
COc1cc(C(=O)NCC(c2ccco2)N2CCCC2)ccc1OCc1ccccc1 (stereo unspecified)	inactive

Compound	Potency
CCOC(=O)CSc1nnc(NC(=O)C2CC(=O)N(c3ccc(F)cc3)C2)s1 (stereo unspecified)	inactive
CCOC(=O)c1c(NC(=O)c2cc(CC)on2)sc(C(C)=O)c1C	inactive
O=C(NC(Cc1ccccc1)C(=O)N1CCCC(C(F)(F)F)C1)c1ccccc1 (stereo unspecified)	inactive
Cc1ccc(S(=O)(=O)C(C#N)c2nc3ccccc3nc2N2CCCC2)cc1C (stereo unspecified)	inactive
O=c1onc(-c2cccs2)n1Cc1ccccc1	inactive
Cc1ccccc1NC(=O)Cn1c(=O)n(CC2CCCO2)c(=O)c2ccccc21 (stereo unspecified)	inactive
Oc1ccc(-c2[nH]ncc2-c2nc3ccccc3s2)c(O)c1	inactive
CN(NC(=O)c1ccccc1F)c1nc(C(F)(F)F)nc2ccccc12	0.206 µM (active)
COC(=O)c1ccccc1NC(=O)C1CCN(C(=O)N2CCOc3ccccc32)CC1	23.1 µM (active)
COCCNc1ncnc2c1ncn2[C@H]1CN(CCN2CCOCC2)C[C@@H](CO)O1	inactive
O=C(CCCCCn1c(=O)[nH]c2ccccc2c1=O)NCCc1c[nH]c2ccccc12	inactive
Cc1ccc(Nc2nc(CSc3nnc(-c4ccncc4)n3-c3ccccc3C)cs2)cc1	11.6 µM (active)
COc1cc(NC(=S)N2CCCC(C)C2)cc(OC)c1OC (stereo unspecified)	inactive
FC(F)(F)C1CCCN(c2nsc3ccccc23)C1 (stereo unspecified)	2.59 µM (active)
CCc1ccccc1NC(=O)CCOc1ccccc1	inactive
O=C(C1CC(=O)N(c2ccc(Br)cc2)C1)N1CCCC1 (stereo unspecified)	inactive
Cc1noc(C)c1COC(=O)COc1ccc(-c2ccccc2)cc1	inactive
c1ccc(Cc2cc[n+](Cc3ccccc3)cc2)cc1	20.6 µM (active)
Cn1c(-c2ccc(C(=O)c3ccccc3)s2)nc2ccccc21	inactive
COC(C(=O)Nc1ccc(S(=O)(=O)Nc2ccc(C)c(C)c2)cc1)c1ccccc1 (stereo unspecified)	14.6 µM (active)
COc1ccc(N2CC(C(=O)NCCS(=O)(=O)N3CCN(c4ccccc4)CC3)CC2=O)cc1 (stereo unspecified)	inactive
Cc1n[nH]c(=O)n1-c1ccc(Oc2ccccc2)cc1	inactive
CCN(Cc1ccccc1)C(=O)CCS(=O)(=O)c1ccc2c(c1)oc(=O)n2C	inactive
CC(C)(C)NS(=O)(=O)CC12CCC(CC1=O)C2(C)C (stereo unspecified)	inactive

Compound	Potency
Cc1cc(C)c(C#N)c(SCS(=O)c2ccc(C(C)(C)C)cc2)n1 (stereo unspecified)	inactive
OCC(O)C1OCOC(C(O)CO)C1O (stereo unspecified)	inactive
COc1ccc(OCC(=O)NCCS(=O)(=O)N2CCN(c3ccc(F)cc3)CC2)cc1	inactive
CCOC(=O)c1nnn(-c2nonc2-n2cccc2)c1CN1CCOCC1	inactive
O=C(Cc1ccc(S(=O)(=O)N2CCOCC2)s1)N1CCN(c2ccc(C(F)(F)F)cc2[N+](=O)[O-])CC1	9.2 µM (active)
CN(CC(=O)Nc1ccc(F)cc1)CC(=O)N1CCCCC1	inactive
CN[C@@H]1[C@H](O[C@H]2[C@H](O[C@H]3[C@H](O)[C@@H](O)[C@H](N=C(N)N)[C@@H](O)[C@@H]3N=C(N)N)O[C@@H](C)[C@]2(O)CO)O[C@@H](CO)[C@H](O)[C@H]1O	inactive
CC(C)Cn1c(=O)c2ccccc2n2c(-c3cccc(Cl)c3)nnc12	25.9 µM (active)
C=CCn1cc(Cl)cc(C(=O)Nc2ccccc2)c1=O	inactive
CS(=O)(=O)c1ccc2nc(NC(=O)c3ccc(N4CCCC4=O)cc3)sc2c1	inactive
CCNC(=O)c1ccc(OCC(=O)Nc2ccc(F)cc2)c(OC)c1	inactive
COc1ccc(NC(=O)c2cnc(NS(=O)(=O)c3ccccc3)nc2)cc1	inactive
O=C1CCC/C=C/C[C@@H](CC(=O)N(CCO)Cc2ccccc2)C(=O)NC[C@H](c2ccccc2)O1	inactive
O=C(NCC1CCCCC1)c1cc(S(=O)(=O)N2CCCCC2)ccc1N1CCOCC1	inactive
Cc1ccc(S(=O)(=O)C2C(=O)NC3(C)CC2c2ccccc2O3)cc1 (stereo unspecified)	inactive
CCCSc1nc2c(c(=O)[nH]c(=O)n2C)n1CCc1ccccc1	inactive
Cc1ccc(C23CC4CC(CC(C(=O)NCC(=O)O)(C4)C2)C3)cc1	inactive
Cc1ccc(N(C(=O)c2snc(C(N)=O)c2N)C(C(=O)NCC2CCCO2)c2c[nH]c3ccccc23)cc1 (stereo unspecified)	4.11 µM (active)
CN(C)c1ccc(NC(=O)CSc2n[nH]c(-c3ccco3)n2)cc1	inactive
Cn1c(=NC(=O)c2ccc3c(c2)OCCO3)sc2cc(S(C)(=O)=O)ccc21	inactive
